{"source": "PubChem BioAssay"}
{"assay": "differential killing of epithelial or mesenchymal cells, primary screen, imaging, PC-3E GFP, TEM4-18 mCherry, co-culture (AID 1345086);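 also: cells exposed to compound for 72 h before imaging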", "conditions": "imaging cell counts, measured here: epithelial PC-3E GFP cell survival, at 1 µM"}
{"compound": "CCOC(=O)C1=C(C)NC(C)=C(C(=O)OC)C1c1cccc(Cl)c1Cl", "note": "(stereo unspecified)", "normalised cell number": 1.11}
{"compound": "O=C(NCCN1CCOCC1)c1ccc(Cl)cc1", "normalised cell number": 0.89}
{"compound": "CCOc1cc(CC(=O)N[C@@H](CC(C)C)c2ccccc2N2CCCCC2)ccc1C(=O)O", "normalised cell number": 1.2}
{"compound": "COCCCC/C(=N\\OCCN)c1ccc(C(F)(F)F)cc1", "normalised cell number": 1.1}
{"compound": "COc1ccccc1N1CCN(CC(O)COc2cccc3ccccc23)CC1", "note": "(stereo unspecified)", "normalised cell number": 1.13}
{"compound": "CC(C)NCC(O)COc1ccc(CCOCC2CC2)cc1", "note": "(stereo unspecified)", "normalised cell number": 1.26}
{"compound": "COc1cc2nc(N3CCN(C(=O)C4CCCO4)CC3)nc(N)c2cc1OC", "note": "(stereo unspecified)", "normalised cell number": 0.99}
{"compound": "c1cnc(N2CCN(Cc3ccc4c(c3)OCO4)CC2)nc1", "normalised cell number": 0.85}
{"compound": "CCOC(=O)c1ncn2c1CN(C)C(=O)c1cc(F)ccc1-2", "normalised cell number": 0.95}
{"compound": "CC(C)NCC(O)COc1ccc(COCCOC(C)C)cc1", "note": "(stereo unspecified)", "normalised cell number": 1.05}
{"compound": "CN1CCC(=C2c3ccccc3C=Cc3ccccc32)CC1", "normalised cell number": 0.91}
{"compound": "Cc1ncc([N+](=O)[O-])n1CC(O)CCl", "note": "(stereo unspecified)", "normalised cell number": 1.1}
{"compound": "CCc1oc2ccccc2c1C(=O)c1cc(Br)c(O)c(Br)c1", "normalised cell number": 1.08}
{"compound": "O=C(CCNNC(=O)c1ccncc1)NCc1ccccc1", "normalised cell number": 1.02}
{"compound": "Oc1ccc(C2CNCCc3c2cc(O)c(O)c3Cl)cc1", "note": "(stereo unspecified)", "normalised cell number": 1.1}
{"compound": "O=C1CC2(CCCC2)CC(=O)N1CCCCN1CCN(c2ncccn2)CC1", "normalised cell number": 1.05}
{"compound": "Cc1cccc(C)c1OCC(C)N", "note": "(stereo unspecified)", "normalised cell number": 1.13}
{"compound": "CN1CCC(=C2c3ccccc3CC(=O)c3sccc32)CC1", "normalised cell number": 1.17}
{"compound": "CCC1=C(C)CN(C(=O)NCCc2ccc(S(=O)(=O)NC(=O)NC3CCC(C)CC3)cc2)C1=O", "note": "(stereo unspecified)", "normalised cell number": 1.22}
{"compound": "Nc1nc2c(ncn2CCC(CO)CO)c(=O)[nH]1", "normalised cell number": 0.96}
{"compound": "Cn1nnc2c(C(N)=O)ncn2c1=O", "normalised cell number": 1.03}
{"compound": "Nc1ccc(O)c(C(=O)O)c1", "normalised cell number": 1.04}
{"compound": "CC1CCN(CCCC(=O)c2ccc(F)cc2)CC1", "normalised cell number": 0.97}
{"compound": "COC(=O)C1=C(C)NC(C)=C(C(=O)OC(C)C)C1c1cccc2nonc12", "note": "(stereo unspecified)", "normalised cell number": 0.87}
{"compound": "OCCOCCN1CCN(C2=Nc3ccccc3Sc3ccccc32)CC1", "normalised cell number": 1.08}
{"compound": "Nc1nc(N)nc(-c2cc(Cl)ccc2Cl)n1", "normalised cell number": 1.08}
{"compound": "CCc1c2c(nc3ccc(OC(=O)N4CCC(N5CCCCC5)CC4)cc13)-c1cc3c(c(=O)n1C2)COC(=O)[C@]3(O)CC", "normalised cell number": 0.32}
{"compound": "COc1ccc(C2CNC(=O)C2)cc1OC1CCCC1", "note": "(stereo unspecified)", "normalised cell number": 1.05}
{"compound": "CN1CCCCC1CCN1c2ccccc2Sc2ccc(S(C)=O)cc21", "note": "(stereo unspecified)", "normalised cell number": 1.11}
{"compound": "O=C(O)/C=C/c1ccc(Cn2ccnc2)cc1", "normalised cell number": 1}
{"compound": "COc1ccc2nc(S(=O)Cc3ncc(C)c(OC)c3C)[nH]c2c1", "note": "(stereo unspecified)", "normalised cell number": 0.98}
{"compound": "CCN1CCCC1CNC(=O)c1cc(S(=O)(=O)CC)c(N)cc1OC", "note": "(stereo unspecified)", "normalised cell number": 0.89}
{"compound": "CCOC(=O)OC(C)OC1=C(C(=O)Nc2ccccn2)N(C)S(=O)(=O)c2ccccc21", "note": "(stereo unspecified)", "normalised cell number": 0.84}
{"compound": "O=C(NCCO[N+](=O)[O-])c1cccnc1", "normalised cell number": 1.18}
{"compound": "CC[N+](C)(CC)CCOC(=O)C(O)(c1ccccc1)C1CCCCC1", "note": "(stereo unspecified)", "normalised cell number": 1.13}
{"compound": "CNS(=O)(=O)Cc1ccc2[nH]cc(CCN(C)C)c2c1", "normalised cell number": 1.07}
{"compound": "CCc1nn(CCCN2CCN(c3cccc(Cl)c3)CC2)c(=O)n1CCOc1ccccc1", "normalised cell number": 0.96}
{"compound": "OCc1cc(C(O)CNCCCCCCOCCCCc2ccccc2)ccc1O", "note": "(stereo unspecified)", "normalised cell number": 0.82}
{"assay": "differential killing of epithelial or mesenchymal cells, primary screen, imaging, PC-3E GFP, TEM4-18 mCherry, co-culture (AID 1345086);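 also: cells exposed to compound for 72 h before imaging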", "conditions": "imaging cell counts, measured here: mesenchymal TEM4-18 mCherry cell survival, at 1 µM"}
{"compound": "CCOC(=O)C1=C(C)NC(C)=C(C(=O)OC)C1c1cccc(Cl)c1Cl", "note": "(stereo unspecified)", "normalised cell number": 1.2}
{"compound": "O=C(NCCN1CCOCC1)c1ccc(Cl)cc1", "normalised cell number": 0.79}
{"compound": "CCOc1cc(CC(=O)N[C@@H](CC(C)C)c2ccccc2N2CCCCC2)ccc1C(=O)O", "normalised cell number": 1.16}
{"compound": "COCCCC/C(=N\\OCCN)c1ccc(C(F)(F)F)cc1", "normalised cell number": 1.01}
{"compound": "COc1ccccc1N1CCN(CC(O)COc2cccc3ccccc23)CC1", "note": "(stereo unspecified)", "normalised cell number": 0.8}
{"compound": "CC(C)NCC(O)COc1ccc(CCOCC2CC2)cc1", "note": "(stereo unspecified)", "normalised cell number": 1.02}
{"compound": "COc1cc2nc(N3CCN(C(=O)C4CCCO4)CC3)nc(N)c2cc1OC", "note": "(stereo unspecified)", "normalised cell number": 0.94}
{"compound": "c1cnc(N2CCN(Cc3ccc4c(c3)OCO4)CC2)nc1", "normalised cell number": 0.96}
{"compound": "CCOC(=O)c1ncn2c1CN(C)C(=O)c1cc(F)ccc1-2", "normalised cell number": 0.84}
{"compound": "CC(C)NCC(O)COc1ccc(COCCOC(C)C)cc1", "note": "(stereo unspecified)", "normalised cell number": 0.94}
{"compound": "CN1CCC(=C2c3ccccc3C=Cc3ccccc32)CC1", "normalised cell number": 0.97}
{"compound": "Cc1ncc([N+](=O)[O-])n1CC(O)CCl", "note": "(stereo unspecified)", "normalised cell number": 1.18}
{"compound": "CCc1oc2ccccc2c1C(=O)c1cc(Br)c(O)c(Br)c1", "normalised cell number": 0.95}
{"compound": "O=C(CCNNC(=O)c1ccncc1)NCc1ccccc1", "normalised cell number": 1.04}
{"compound": "Oc1ccc(C2CNCCc3c2cc(O)c(O)c3Cl)cc1", "note": "(stereo unspecified)", "normalised cell number": 1.17}
{"compound": "O=C1CC2(CCCC2)CC(=O)N1CCCCN1CCN(c2ncccn2)CC1", "normalised cell number": 1.09}
{"compound": "Cc1cccc(C)c1OCC(C)N", "note": "(stereo unspecified)", "normalised cell number": 1.22}
{"compound": "CN1CCC(=C2c3ccccc3CC(=O)c3sccc32)CC1", "normalised cell number": 1.1}
{"compound": "CCC1=C(C)CN(C(=O)NCCc2ccc(S(=O)(=O)NC(=O)NC3CCC(C)CC3)cc2)C1=O", "note": "(stereo unspecified)", "normalised cell number": 1.05}
{"compound": "Nc1nc2c(ncn2CCC(CO)CO)c(=O)[nH]1", "normalised cell number": 0.96}
{"compound": "Cn1nnc2c(C(N)=O)ncn2c1=O", "normalised cell number": 1.11}
{"compound": "Nc1ccc(O)c(C(=O)O)c1", "normalised cell number": 1.24}
{"compound": "CC1CCN(CCCC(=O)c2ccc(F)cc2)CC1", "normalised cell number": 0.88}
{"compound": "COC(=O)C1=C(C)NC(C)=C(C(=O)OC(C)C)C1c1cccc2nonc12", "note": "(stereo unspecified)", "normalised cell number": 1.04}
{"compound": "OCCOCCN1CCN(C2=Nc3ccccc3Sc3ccccc32)CC1", "normalised cell number": 0.94}
{"compound": "Nc1nc(N)nc(-c2cc(Cl)ccc2Cl)n1", "normalised cell number": 1.09}
{"compound": "CCc1c2c(nc3ccc(OC(=O)N4CCC(N5CCCCC5)CC4)cc13)-c1cc3c(c(=O)n1C2)COC(=O)[C@]3(O)CC", "normalised cell number": 0.34}
{"compound": "COc1ccc(C2CNC(=O)C2)cc1OC1CCCC1", "note": "(stereo unspecified)", "normalised cell number": 0.97}
{"compound": "CN1CCCCC1CCN1c2ccccc2Sc2ccc(S(C)=O)cc21", "note": "(stereo unspecified)", "normalised cell number": 1.16}
{"compound": "O=C(O)/C=C/c1ccc(Cn2ccnc2)cc1", "normalised cell number": 1.05}
{"compound": "COc1ccc2nc(S(=O)Cc3ncc(C)c(OC)c3C)[nH]c2c1", "note": "(stereo unspecified)", "normalised cell number": 0.96}
{"compound": "CCN1CCCC1CNC(=O)c1cc(S(=O)(=O)CC)c(N)cc1OC", "note": "(stereo unspecified)", "normalised cell number": 0.9}
{"compound": "CCOC(=O)OC(C)OC1=C(C(=O)Nc2ccccn2)N(C)S(=O)(=O)c2ccccc21", "note": "(stereo unspecified)", "normalised cell number": 1}
{"compound": "O=C(NCCO[N+](=O)[O-])c1cccnc1", "normalised cell number": 1.11}
{"compound": "CC[N+](C)(CC)CCOC(=O)C(O)(c1ccccc1)C1CCCCC1", "note": "(stereo unspecified)", "normalised cell number": 1.07}
{"compound": "CNS(=O)(=O)Cc1ccc2[nH]cc(CCN(C)C)c2c1", "normalised cell number": 1.25}
{"compound": "CCc1nn(CCCN2CCN(c3cccc(Cl)c3)CC2)c(=O)n1CCOc1ccccc1", "normalised cell number": 1.06}
{"compound": "OCc1cc(C(O)CNCCCCCCOCCCCc2ccccc2)ccc1O", "note": "(stereo unspecified)", "normalised cell number": 0.97}
